Assay results taken from PubChem BioAssay (Tox21).
Records with an inconclusive call do not appear. Activity calls are given as the source filed them. Unless noted, calls follow the shape of the dose curve; as a rule, active = well fitted curve in the direction sought with a large enough effect in the repeat runs; inconclusive = weak or mixed curves; inactive = no such curve, though single readings can be large; an effect the other way counts as inactive or inconclusive.

How the values were obtained:
[1] = biological target: Acetylcholinesterase (Homo sapiens) (UniProt P22303); assay: Acetylcholinesterase (AChE) small molecule antagonists: enzyme-based qHTS assay (AID 1347397; calls by dose curve; also: nearly all actives have a fitted effect of over 55% in size); details: Potency: AChE enzyme activity inhibition
Acetylcholinesterase (Homo sapiens), sequence (P22303 whole entry, looked up): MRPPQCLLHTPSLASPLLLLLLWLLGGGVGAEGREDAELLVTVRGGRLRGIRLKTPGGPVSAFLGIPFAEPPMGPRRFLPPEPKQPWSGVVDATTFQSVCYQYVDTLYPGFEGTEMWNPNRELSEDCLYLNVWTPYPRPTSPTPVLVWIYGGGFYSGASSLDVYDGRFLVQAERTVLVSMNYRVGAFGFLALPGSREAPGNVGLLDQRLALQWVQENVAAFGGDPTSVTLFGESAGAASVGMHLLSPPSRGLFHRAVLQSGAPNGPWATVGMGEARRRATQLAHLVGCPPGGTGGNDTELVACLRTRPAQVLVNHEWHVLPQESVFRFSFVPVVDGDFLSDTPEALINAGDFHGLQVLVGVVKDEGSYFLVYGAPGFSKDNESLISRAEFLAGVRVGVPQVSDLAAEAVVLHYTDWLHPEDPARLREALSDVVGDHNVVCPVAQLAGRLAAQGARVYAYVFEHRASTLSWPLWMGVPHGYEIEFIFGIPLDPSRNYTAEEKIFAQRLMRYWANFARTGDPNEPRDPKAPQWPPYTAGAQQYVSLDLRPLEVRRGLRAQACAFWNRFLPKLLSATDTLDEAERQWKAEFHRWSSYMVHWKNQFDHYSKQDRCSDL
How it was run: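 Human recombinant acetylcholinesterase; substrate acetylthiocholine; thiocholine quantified with DTNB (colorimetric). Compound preincubation 30 min RT; reaction 10 min RT.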

[2] = biological target: Acetylcholinesterase (Homo sapiens) (UniProt P22303); assay: Acetylcholinesterase (AChE) small molecule antagonists: fluorescence cell-based qHTS assay (AID 1347398; calls by dose curve; also: nearly all actives have a fitted effect of over 50% in size); details: Potency: AChE activity
How it was run: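 Thiocholine generated from acetylthiocholine by SH-SY5Y cell AChE is detected with Thiolite Green (Ex/Em 490/520 nm) after 40 min at room temperature, following 30 min compound pretreatment at 37 C.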

[3] = biological target: Acetylcholinesterase (Homo sapiens) (UniProt P22303); assay: Acetylcholinesterase (AChE) small molecule antagonists: enzyme-based qHTS assay with human liver microsomes (AID 1347399; calls by dose curve; also: nearly all actives have a fitted effect of over 60% in size); details: Potency: qHTS inhibition
How it was run: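 Recombinant human AChE (50 mU/mL in the enzyme mix) and human liver microsomes (0.25 mg/mL final) were preincubated with compound and NADPH (0.25 mg/mL final) for 30 min at 37 C. Acetylthiocholine/DTNB was then added; thiocholine was read colorimetrically after 10 min at room temperature.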

[4] = biological target: Cytochrome P450 2C19 (Homo sapiens) (UniProt P33261); assay: Cytochrome P450 Family 2 Subfamily C Member 19 (CYP2C19) small molecule antagonists: luciferase reporter qHTS assay (AID 1671197); also: nearly all actives have a fitted effect of over 65% in size; also: potency is read from the fitted curve at half-maximal effect
Cytochrome P450 2C19 (Homo sapiens), sequence (P33261 whole entry, looked up): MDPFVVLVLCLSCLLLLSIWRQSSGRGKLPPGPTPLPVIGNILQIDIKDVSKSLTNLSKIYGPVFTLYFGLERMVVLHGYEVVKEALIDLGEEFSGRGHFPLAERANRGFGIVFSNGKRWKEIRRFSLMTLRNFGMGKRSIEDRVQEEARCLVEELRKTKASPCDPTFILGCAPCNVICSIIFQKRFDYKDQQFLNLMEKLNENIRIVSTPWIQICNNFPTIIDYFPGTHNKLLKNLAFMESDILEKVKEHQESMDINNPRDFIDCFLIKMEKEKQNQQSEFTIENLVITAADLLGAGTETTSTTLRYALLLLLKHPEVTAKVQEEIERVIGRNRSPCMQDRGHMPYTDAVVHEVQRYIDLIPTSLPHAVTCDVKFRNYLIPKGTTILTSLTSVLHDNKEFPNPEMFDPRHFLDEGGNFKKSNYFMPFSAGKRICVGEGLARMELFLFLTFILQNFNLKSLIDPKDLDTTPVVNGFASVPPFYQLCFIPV
How it was run: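 P450-Glo CYP2C19 system: enzyme-substrate mix with compound 10 min at room temperature, then NADPH regeneration solution, 1 h at 37C. Proluciferin-to-luciferin conversion detected by luminescence after 20 min with detection reagent; ketoconazole as positive control.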

[5] = biological target: Cytochrome P450 2C9 (Homo sapiens) (UniProt P11712); assay: Cytochrome P450 Family 2 Subfamily C Member 9 (CYP2C9) small molecule antagonists: luciferase reporter qHTS assay (AID 1671198); also: nearly all actives have a fitted effect of over 50% in size; also: potency is read from the fitted curve at half-maximal effect
Cytochrome P450 2C9 (Homo sapiens), sequence (P11712 whole entry, looked up): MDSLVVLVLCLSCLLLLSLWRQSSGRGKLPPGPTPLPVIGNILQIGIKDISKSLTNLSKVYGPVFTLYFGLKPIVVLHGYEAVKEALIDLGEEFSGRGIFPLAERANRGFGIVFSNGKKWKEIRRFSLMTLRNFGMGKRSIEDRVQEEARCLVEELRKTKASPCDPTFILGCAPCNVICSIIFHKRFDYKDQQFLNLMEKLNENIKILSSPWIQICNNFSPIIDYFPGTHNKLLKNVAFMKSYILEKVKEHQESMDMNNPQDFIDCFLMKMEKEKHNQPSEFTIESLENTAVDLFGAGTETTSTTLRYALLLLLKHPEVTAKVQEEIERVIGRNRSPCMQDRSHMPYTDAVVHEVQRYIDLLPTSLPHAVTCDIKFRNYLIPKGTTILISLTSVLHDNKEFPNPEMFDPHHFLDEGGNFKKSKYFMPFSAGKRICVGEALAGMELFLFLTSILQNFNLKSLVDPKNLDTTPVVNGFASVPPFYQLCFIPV
How it was run: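 CYP2C9 activity was measured with a P450-Glo proluciferin substrate. Enzyme–substrate mix was held with compound for 10 min at room temperature, then NADPH regeneration solution was added for 1 h at 37C. Luciferin product was read as luminescence.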

[6] = biological target: Voltage-gated inwardly rectifying potassium channel KCNH2 (Homo sapiens) (UniProt Q12809); assay: Human Ether-a-go-go-Related Gene (hERG) channel small molecule antagonists: fluorescence cell-based qHTS assay (AID 1671200);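 also: hERG-expressing U2OS cells given a thallium stimulus after FluxOR II dye loading; series mostly up to about 77 µM; nearly all actives have a fitted effect of over 50% in size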
Voltage-gated inwardly rectifying potassium channel KCNH2 (Homo sapiens), sequence (Q12809 whole entry, looked up): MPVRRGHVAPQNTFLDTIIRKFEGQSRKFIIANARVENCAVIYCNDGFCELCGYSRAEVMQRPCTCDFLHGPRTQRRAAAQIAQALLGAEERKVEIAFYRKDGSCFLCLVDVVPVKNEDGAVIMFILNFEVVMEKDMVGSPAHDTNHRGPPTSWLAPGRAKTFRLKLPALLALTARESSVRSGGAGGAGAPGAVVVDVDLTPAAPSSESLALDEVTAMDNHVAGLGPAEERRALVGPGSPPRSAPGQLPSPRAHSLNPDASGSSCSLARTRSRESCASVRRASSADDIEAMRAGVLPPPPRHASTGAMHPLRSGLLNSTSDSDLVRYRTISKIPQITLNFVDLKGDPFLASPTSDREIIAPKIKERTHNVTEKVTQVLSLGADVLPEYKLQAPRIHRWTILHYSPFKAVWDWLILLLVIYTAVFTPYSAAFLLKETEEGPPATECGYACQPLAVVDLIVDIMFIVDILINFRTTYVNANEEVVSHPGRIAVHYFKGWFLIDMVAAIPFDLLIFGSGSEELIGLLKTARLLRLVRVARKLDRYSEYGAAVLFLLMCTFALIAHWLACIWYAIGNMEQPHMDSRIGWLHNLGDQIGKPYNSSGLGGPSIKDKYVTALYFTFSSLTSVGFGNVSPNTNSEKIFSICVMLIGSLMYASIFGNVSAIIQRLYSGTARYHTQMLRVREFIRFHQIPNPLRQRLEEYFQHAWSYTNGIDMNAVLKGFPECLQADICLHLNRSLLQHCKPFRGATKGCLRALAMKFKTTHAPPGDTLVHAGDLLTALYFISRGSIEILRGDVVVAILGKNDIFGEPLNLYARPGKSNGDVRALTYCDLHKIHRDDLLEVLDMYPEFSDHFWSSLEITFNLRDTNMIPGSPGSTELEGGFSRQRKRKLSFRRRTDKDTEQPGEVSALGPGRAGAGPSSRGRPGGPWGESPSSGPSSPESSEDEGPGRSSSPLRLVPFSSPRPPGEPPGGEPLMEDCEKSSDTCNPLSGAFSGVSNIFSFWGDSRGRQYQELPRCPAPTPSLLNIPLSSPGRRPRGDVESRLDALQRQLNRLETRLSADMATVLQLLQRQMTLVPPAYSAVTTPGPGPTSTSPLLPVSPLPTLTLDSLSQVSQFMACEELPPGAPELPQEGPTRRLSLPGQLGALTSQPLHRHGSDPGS
How it was run: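 U2OS cells expressing the channel were plated at 1000 cells/well, incubated overnight at 37 C, then loaded with FluxOR II thallium-sensitive dye for 1 h at room temperature in the dark, with a further 10 min at room temperature before stimulation.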

[7] = biological target: Cytochrome P450 3A4 (Homo sapiens) (UniProt P08684); assay: Cytochrome P450 Family 3 Subfamily A Member 4 (CYP3A4) small molecule antagonists: luciferase reporter qHTS assay (AID 1671201); also: nearly all actives have a fitted effect of over 50% in size; also: potency is read from the fitted curve at half-maximal effect
Cytochrome P450 3A4 (Homo sapiens), sequence (P08684 whole entry, looked up): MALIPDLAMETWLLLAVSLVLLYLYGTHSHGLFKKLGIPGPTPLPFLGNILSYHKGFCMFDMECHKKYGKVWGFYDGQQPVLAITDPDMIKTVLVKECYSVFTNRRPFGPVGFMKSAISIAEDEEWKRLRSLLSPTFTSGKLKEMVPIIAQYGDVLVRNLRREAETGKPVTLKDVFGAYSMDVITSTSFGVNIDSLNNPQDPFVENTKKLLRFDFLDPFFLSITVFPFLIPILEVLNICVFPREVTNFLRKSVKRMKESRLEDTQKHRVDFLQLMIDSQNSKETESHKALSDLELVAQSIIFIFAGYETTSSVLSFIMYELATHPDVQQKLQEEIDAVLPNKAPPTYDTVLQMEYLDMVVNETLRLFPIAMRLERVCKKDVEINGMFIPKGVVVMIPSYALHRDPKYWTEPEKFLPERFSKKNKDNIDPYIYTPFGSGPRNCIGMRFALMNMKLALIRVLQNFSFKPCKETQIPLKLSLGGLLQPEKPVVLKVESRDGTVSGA
How it was run: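 P450-Glo CYP3A4 system with proluciferin substrate; compounds preincubated 10 min RT with enzyme-substrate mix, then NADPH regeneration added for 1 h RT. Detection reagent 20 min, luminescence read as relative luminescence units.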

[8] = biological target: Cytochrome P450 1A2 (Homo sapiens) (UniProt P05177); assay: Cytochrome P450 Family 1 Subfamily A Member 2 (CYP1A2) small molecule antagonists: luciferase reporter qHTS assay (AID 1671199); also: nearly all actives have a fitted effect of over 50% in size; also: potency is read from the fitted curve at half-maximal effect
Cytochrome P450 1A2 (Homo sapiens), sequence (P05177 whole entry, looked up): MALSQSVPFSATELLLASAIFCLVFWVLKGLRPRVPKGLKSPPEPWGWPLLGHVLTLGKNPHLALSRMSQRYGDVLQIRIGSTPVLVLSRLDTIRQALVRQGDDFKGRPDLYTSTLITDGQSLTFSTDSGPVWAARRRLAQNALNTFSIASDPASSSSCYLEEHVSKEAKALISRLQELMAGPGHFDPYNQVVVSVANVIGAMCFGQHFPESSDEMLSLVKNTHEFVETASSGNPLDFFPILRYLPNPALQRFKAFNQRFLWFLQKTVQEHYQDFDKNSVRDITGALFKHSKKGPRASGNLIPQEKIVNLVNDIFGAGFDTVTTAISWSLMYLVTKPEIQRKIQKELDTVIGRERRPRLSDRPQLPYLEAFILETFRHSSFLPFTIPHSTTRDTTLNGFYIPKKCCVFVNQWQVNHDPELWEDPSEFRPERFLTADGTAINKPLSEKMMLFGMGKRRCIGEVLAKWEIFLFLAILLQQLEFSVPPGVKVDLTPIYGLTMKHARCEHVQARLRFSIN
How it was run: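 CYP1A2 turnover of a luminogenic substrate was quantified after 1 h with NADPH regeneration at room temperature. Furafylline served as positive control.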

[9] = biological target: Cytochrome P450 2D6 (Homo sapiens) (UniProt P10635); assay: Cytochrome P450 Family 2 Subfamily D Member 6 (CYP2D6) small molecule antagonists: luciferase reporter qHTS assay (AID 1671196); also: nearly all actives have a fitted effect of over 50% in size; also: potency is read from the fitted curve at half-maximal effect
Cytochrome P450 2D6 (Homo sapiens), sequence (P10635 whole entry, looked up): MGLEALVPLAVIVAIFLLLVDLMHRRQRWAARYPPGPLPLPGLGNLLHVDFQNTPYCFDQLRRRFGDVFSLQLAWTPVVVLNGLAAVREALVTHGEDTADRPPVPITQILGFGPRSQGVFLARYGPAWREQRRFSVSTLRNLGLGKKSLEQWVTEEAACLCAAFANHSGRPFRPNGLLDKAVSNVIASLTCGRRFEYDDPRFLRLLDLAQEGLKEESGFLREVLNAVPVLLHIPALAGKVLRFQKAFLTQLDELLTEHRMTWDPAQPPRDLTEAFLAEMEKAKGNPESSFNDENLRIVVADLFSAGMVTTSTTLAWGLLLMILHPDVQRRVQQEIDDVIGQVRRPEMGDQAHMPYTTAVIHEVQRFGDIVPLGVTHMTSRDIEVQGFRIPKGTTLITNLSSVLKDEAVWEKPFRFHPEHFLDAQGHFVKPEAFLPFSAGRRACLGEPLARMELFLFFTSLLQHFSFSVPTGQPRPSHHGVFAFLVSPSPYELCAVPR
How it was run: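 Luminescence (RLU), read 20 min after detection reagent, indicated CYP2D6 conversion of proluciferin to luciferin during a 1 h NADPH-dependent reaction at room temperature.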

Measured: Potency

CN1CCN(C(=O)O[C@H]2c3nccnc3C(=O)N2c2ccc(Cl)cn2)CC1
not listed: [8] | [9]
inactive: all other assays above

O=[N+]([O-])c1cc(Cl)c(Cl)c(Cl)c1
active: [8] 11.1 µM
not listed: [9]
inactive: all other assays above

CCCCC(=O)Cl
not listed: [8] | [9]
inactive: all other assays above

CCC(Cl)[N+](=O)[O-] (configuration not stated)
not listed: [8] | [9]
inactive: all other assays above

ClC(Cl)Br
not listed: [8] | [9]
inactive: all other assays above

C[C@H]1CCC[C@H](O)CCCCCc2cc(O)cc(O)c2C(=O)O1
inactive: [1] | [2] | [3]
active: [4] 22.6 µM | [5] 31.9 µM | [8] 35.8 µM | [7] 0.715 µM

CN1C(=S)CN=C(c2ccccc2)c2cc(Cl)ccc21
active: [4] 21.9 µM | [5] 17.4 µM
inactive: [1] | [2] | [3] | [6]

O=C(Nc1ccccc1)c1ccccc1I
active: [4] 22.4 µM | [8] 20 µM | [7] 15.9 µM
inactive: [1] | [2] | [3] | [6]

BrCCCCCCBr
active: [4] 25.2 µM | [8] 63.3 µM
not listed: [2] | [5]
inactive: all other assays above

CCCCOC(=O)c1ccccc1C(=O)O
not listed: [4] | [5] | [9]
inactive: all other assays above

O=C(Cc1ccccc1)OCc1ccccc1
active: [4] 10.1 µM
inactive: [1] | [2] | [3] | [6] | [7]

Nc1cc(Cl)ccc1O
active: [9] 34.4 µM | [4] 21.7 µM | [5] 30.7 µM | [8] 30.7 µM | [7] 21.7 µM
inactive: [2] | [3] | [6]

COC(C)(C)C
not listed: [1] | [8]
inactive: all other assays above

COC(=O)COc1ccc(Cl)cc1Cl
active: [8] 12.6 µM
not listed: [4] | [9]
inactive: all other assays above

Cc1cnc[nH]1
inactive: [1] | [2] | [3] | [4] | [6]
